Among the data in PubChem BioAssay (NCI) are growth values, retold here.

This is part of a sample that, as a whole, favours compounds with a hit. Of some 83,000 tested, about 20% had one in any assay.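 Single-concentration screen, 48 h exposure, 96-well plates. Endpoint: percent growth. Below 10 = active.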 A number with no mark means an inactive call. The source made the active and inactive calls.

Test systems include OVCAR-8 ovarian; OVCAR-5 ovarian; OVCAR-4 ovarian; SK-OV-3 ovarian; IGROV1 ovarian; OVCAR-3 ovarian; HS 578T breast; T-47D breast; NCI/ADR-RES ovarian.
Holding throughout (test): NCI-60 one-dose screen, 48 h (100 = growth as untreated, 0 = no growth, -100 = all killed)
Settings in all cases: 10 µM

`O=C1C(=O)c2ccccc2C(O)=C1CCCc1ccc(C2CCCCCC2)cc1`: the growth in the assay with OVCAR-8 ovarian is 46.8%; in the assay with OVCAR-5 ovarian, 82.6%; in the assay on OVCAR-4 ovarian, 20.9%; in the assay with SK-OV-3 ovarian, 48.8%; with IGROV1 ovarian, 21%; in the assay with OVCAR-3 ovarian, 51.5%. Besides, the growth in the assay with HS 578T breast is 115%; in the assay with T-47D breast, 29%.

`O=C(O)CN1C(=O)c2cccc3cccc(c23)C1=O`: the growth in the assay on OVCAR-8 ovarian is 98.8%; in the assay on OVCAR-5 ovarian it was 105%; with OVCAR-4 ovarian, 100%; in the assay with SK-OV-3 ovarian, 94%; in the assay on IGROV1 ovarian, 111%; in the assay on OVCAR-3 ovarian, 118%. Further, the growth with HS 578T breast was 108%; with NCI/ADR-RES ovarian, 102%; with T-47D breast, 90.1%.

As for `Clc1nc(Cl)c2c(ncn2C/C=C\Cn2cnc3c(Cl)nc(Cl)nc32)n1`, the growth is -83% (active) in the assay on OVCAR-8 ovarian; -76.7% (active) in the assay on OVCAR-5 ovarian; -69% (active) in the assay with OVCAR-4 ovarian; 34.5% in the assay on SK-OV-3 ovarian; -83.7% (active) in the assay with IGROV1 ovarian; -98.9% (active) in the assay with OVCAR-3 ovarian. The growth in the assay on HS 578T breast is -53% (active); in the assay with NCI/ADR-RES ovarian, 11%; in the assay on T-47D breast it was -47% (active).

On to `N#Cc1cc(-c2cc3ccccc3o2)oc1N`, for which the growth is 4.89% (active) in the assay with OVCAR-8 ovarian; 20.9% in the assay with OVCAR-5 ovarian; 20.5% in the assay with OVCAR-4 ovarian; 17.3% with SK-OV-3 ovarian; 7.67% (active) in the assay with IGROV1 ovarian; -7.74% (active) with OVCAR-3 ovarian. The growth in the assay on NCI/ADR-RES ovarian is 11.1%; in the assay with T-47D breast, 27.9%.

`O=c1[nH]c2ccc(Cl)cc2c2ccccc12`: the growth is 77.5% in the assay with OVCAR-8 ovarian; 84.2% with OVCAR-5 ovarian; -3.77% (active) with OVCAR-4 ovarian; 39.4% in the assay on SK-OV-3 ovarian; 29.5% in the assay on IGROV1 ovarian; 87% in the assay with OVCAR-3 ovarian. Also, the figures for the growth with HS 578T breast and in the assay on T-47D breast were 75.1% and 10.4%, respectively.

`CC1(O)CCC2CC3OC3(C)CCC3OC3(C)CCC1C2(C)C` (stereo not drawn): the growth with OVCAR-8 ovarian is 83%; with OVCAR-5 ovarian, 109%; with OVCAR-4 ovarian, 109%; with SK-OV-3 ovarian it was 104%; in the assay with IGROV1 ovarian it was 89.5%; with OVCAR-3 ovarian it was 69.4%. The growth is 89.4% in the assay on HS 578T breast, 109% in the assay with NCI/ADR-RES ovarian and 104% with T-47D breast.

Turning to `COc1cc(NC(=O)CSc2nc3ccccc3c(=O)n2CCc2ccccc2)cc(OC)c1OC`, the growth in the assay with OVCAR-8 ovarian is 30%; with OVCAR-5 ovarian, 65.9%; in the assay on OVCAR-4 ovarian it was 53.8%; in the assay on SK-OV-3 ovarian, -37.5% (active); in the assay with IGROV1 ovarian it was 8.76% (active); in the assay with OVCAR-3 ovarian, -30.6% (active). In addition, the growth in the assay on HS 578T breast was 36.6%; in the assay on NCI/ADR-RES ovarian it was 36.5%; in the assay with T-47D breast it was -1.62% (active).

Consider `CO/N=C(/C(=O)NC1C(=O)N2C(C(=O)O)=C(COC(N)=O)CSC12)c1ccco1` (stereo not drawn), for which the growth with OVCAR-8 ovarian is 108%; with OVCAR-5 ovarian, 108%; with OVCAR-4 ovarian it was 106%; in the assay with SK-OV-3 ovarian, 114%; in the assay on IGROV1 ovarian, 109%; with OVCAR-3 ovarian, 122%. The growth is 116% with HS 578T breast, 110% with NCI/ADR-RES ovarian and 101% with T-47D breast.

On to `CC(C)=NNc1ncnc2c1ncn2C1OC(CO)C(O)C1O` (stereo not drawn), for which the growth in the assay on OVCAR-8 ovarian was 25.7%; with OVCAR-5 ovarian, 49.2%; in the assay on OVCAR-4 ovarian it was 26.4%; with SK-OV-3 ovarian, 4.34% (active); in the assay on IGROV1 ovarian it was 64.5%; with OVCAR-3 ovarian, 3.84% (active). Moreover, the results for the growth in the assay with HS 578T breast and in the assay with T-47D breast were -2.14% (active) and 19.2%, respectively.

As for `COc1cc(CNCCCCCCN2C(=O)c3cccc4cccc(c34)C2=O)ccc1O`, the growth was 69% in the assay with OVCAR-8 ovarian; 116% in the assay on OVCAR-5 ovarian; 69% with SK-OV-3 ovarian; 90.1% in the assay with OVCAR-3 ovarian; 106% in the assay on HS 578T breast; 65.3% in the assay with T-47D breast.

For `CN1CCCNc2c(c(=O)c2=O)NCCCN(C)CCCNc2c(c(=O)c2=O)NCCCN(C)CCCNc2c(c(=O)c2=O)NCCCN(C)CCCNc2c(c(=O)c2=O)NCCCN(C)CCCNc2c(c(=O)c2=O)NCCCN(C)CCCNc2c(c(=O)c2=O)NCCCN(C)CCCNc2c(c(=O)c2=O)NCCC1`, the growth in the assay with OVCAR-8 ovarian was 18.9%; in the assay on OVCAR-5 ovarian it was 99.6%; in the assay with OVCAR-4 ovarian, 66.5%; in the assay on SK-OV-3 ovarian, 29.4%; in the assay on IGROV1 ovarian, 47.6%; in the assay on OVCAR-3 ovarian, 35.9%. Besides, the growth was 85% in the assay on HS 578T breast, 64.9% in the assay on NCI/ADR-RES ovarian and 14.7% with T-47D breast.

Turning to `COc1ccc(-n2c(SCc3cc(OC)c(OC)c(OC)c3)nc3ccc(C)cc3c2=O)cc1`, the growth was 84.2% in the assay on OVCAR-8 ovarian; 80.6% in the assay on OVCAR-5 ovarian; 67.2% in the assay on OVCAR-4 ovarian; 73.8% with SK-OV-3 ovarian; 62% in the assay on IGROV1 ovarian; 59.9% in the assay on OVCAR-3 ovarian. For the same molecule, the growth in the assay with T-47D breast is 67.8%.

Turning to `CC1CN(Cc2ccccc2)C(=O)NC1=O` (stereo not drawn), the growth with OVCAR-8 ovarian is 103%; in the assay with OVCAR-5 ovarian, 115%; in the assay on OVCAR-4 ovarian it was 123%; with SK-OV-3 ovarian, 111%; with OVCAR-3 ovarian, 135%; with HS 578T breast it was 108%. In addition, the growth was 107% in the assay on NCI/ADR-RES ovarian and 97.2% in the assay on T-47D breast.

`O=C1c2ccc3c4c(ccc(c24)C(=O)N1CCNCc1ccccc1)C(=O)N(CCNCc1ccccc1)C3=O`: the growth in the assay with OVCAR-8 ovarian is 2.34% (active); in the assay with OVCAR-5 ovarian it was 132%; in the assay with OVCAR-4 ovarian, -97.8% (active); with SK-OV-3 ovarian, 109%; in the assay on IGROV1 ovarian, -75.7% (active); in the assay with OVCAR-3 ovarian it was -62.6% (active). In addition, the growth in the assay with HS 578T breast was 102%; with T-47D breast it was -27.2% (active).

Consider `CCOC(=O)CCC(NC(=O)c1ccc(N)cc1)C(=O)OCC` (stereo not drawn), for which the growth was 105% with OVCAR-8 ovarian; 89.6% in the assay with OVCAR-5 ovarian; 95.7% in the assay with OVCAR-4 ovarian; 105% with IGROV1 ovarian; 106% in the assay on OVCAR-3 ovarian; 113% with HS 578T breast. Also, the growth in the assay on NCI/ADR-RES ovarian is 102%; in the assay on T-47D breast it was 101%.
